# Screening results (PubChem)
# An excerpt weighted towards active compounds, which were near 12% of everything screened.
# AmpC inh detg: blocks E. coli AmpC beta-lactamase in detergent assay. P00811. AmpC hydrolysis of nitrocefin, absorbance 480 nm, 0.01% Triton. Potency, µM (highest dose often 114 µM), inactives show at the highest dose activity change, negative = inhibition, actives largely listed as inhibitors. 0.041% of 370,000 active. AID 485294;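 also: 0% = no-compound wells and -100% = no-enzyme wells; nearly all actives have a fitted effect of over 25% in size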
# Target sequence (P00811 whole entry, looked up): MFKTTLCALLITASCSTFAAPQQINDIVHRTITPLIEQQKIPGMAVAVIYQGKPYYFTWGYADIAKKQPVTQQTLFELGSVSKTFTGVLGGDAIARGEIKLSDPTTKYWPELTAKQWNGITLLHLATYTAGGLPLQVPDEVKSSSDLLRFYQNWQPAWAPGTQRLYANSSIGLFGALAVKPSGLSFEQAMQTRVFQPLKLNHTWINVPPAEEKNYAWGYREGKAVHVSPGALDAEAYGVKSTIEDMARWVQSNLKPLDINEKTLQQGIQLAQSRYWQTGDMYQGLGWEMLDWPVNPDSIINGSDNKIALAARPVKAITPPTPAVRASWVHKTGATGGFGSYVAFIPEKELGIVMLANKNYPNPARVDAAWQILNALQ
#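 20 mM phosphate pH 7.0 + 0.01% (detergent screen) or 0.0001% Triton X-100; 5.3 nM AmpC reagent; cpd preinc 15 min RT; nitrocefin (800 uM stock) to start; A480 q20 s × 4 min; Activity was normalised to no-enzyme and no-compound control wells.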
# Pf growth 48h: P. falciparum growth inhibition at 48 hours (one generation); P. falciparum luciferase growth in erythrocytes, 48 h; 5.9% of 310,000 active; AID 504832; Potency, µM (doses to about 28.7 µM), for inactives: top-dose activity change, negative = inhibition, most hits filed as inhibitors; also: % is scaled to controls: 0 for no effect and ±100 for the full control effect
#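 Growth was read as firefly luciferase luminescence after a 48 h, 37 C, 5% CO2 exposure of compounds to reporter-bearing P. falciparum cultures (0.1% parasitemia, 2% hematocrit final) in Albumax-supplemented RPMI 1640.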
# Pf growth 96h: P. falciparum growth inhibition at 96 hour, primary screen for plastid delayed-death inhibitors. 6.9% of 320,000 active. P. falciparum luciferase reporter growth, 96 h. Potency, µM (titrated, usually from 28.7 µM), for the others: top-dose activity change, negative = inhibition, actives largely listed as inhibitors. AID 504834; also: % is scaled to controls: 0 for no effect and ±100 for the full control effect
#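 Delayed-death screen, second-generation endpoint: infected erythrocytes, 2% hematocrit, 0.05% parasitemia final; 96 hours at 37 C, 5% CO2; luciferase detection reagent; luminescence decrease equals reduced growth.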
# SARS PLpro yeast: inhibitors of SARS-CoV papain-like protease in yeast; 0.19% of 330,000 active; S. cerevisiae expressing SARS-CoV PLpro, growth rescue; Potency, µM (titrated, usually from 32.9 µM), for inactives: top-dose activity, positive = growth rescue, usual class: activators; calls by dose curve; also: 0% is about no effect; nearly all actives have a fitted effect of over 55% in size
# Sm TGR inh: blocks Schistosoma mansoni thioredoxin glutathione reductase | purified TGR, DTNB reduction, TNB absorbance 405 nm | AID 485364 | Potency, µM (doses to about 114 µM), for the others: at the highest dose activity change, negative = inhibition, most hits filed as inhibitors | 3% of 360,000 active | Q962Y6; also: % is scaled to controls: 0 for no effect and ±100 for the full control effect; nearly all actives have a fitted effect of over 60% in size
#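 Kinetic colorimetric format: TGR-catalysed, NADPH-driven DTNB reduction monitored via TNB absorbance. Enzyme dispensed at 20 nM; compound exposure 15 min at room temperature before reaction start.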
# AmpC no deterg: AmpC beta-lactamase inhibition without detergent. AmpC nitrocefin hydrolysis, absorbance 480 nm, 0.0001% Triton. 0.52% of 330,000 active. P00811. Potency, µM (doses to about 57.1 µM), inactives show at the highest dose activity change, negative = inhibition, hits mostly inhibitors;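 also: plate controls were no compound for no effect and no enzyme for full effect; nearly all actives have a fitted effect of over 20% in size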
#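 AmpC (5.3 nM in the dispensed reagent) in 20 mM phosphate pH 7.0 with 0.01% (detergent screen) or 0.0001% Triton X-100 was preincubated with compounds for 15 min at room temperature. Nitrocefin was then added from an 800 uM solution, and hydrolysis was followed at 480 nm.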
# * marks the source's active call; other numbers are inactive results; ? = inconclusive; . = not tested or not shown. Unless noted, calls follow the shape of the dose curve; as a rule, active = well fitted curve in the direction sought with a large enough effect; inconclusive = small, poorly fitted or top-dose-only effect, or another doubt; inactive = no such curve, though single readings can be large; an effect the other way counts as inactive or inconclusive. Potency is read from the fitted curve at half-maximal effect.
SMILES,AmpC inh detg,Pf growth 48h,Pf growth 96h,SARS PLpro yeast,Sm TGR inh,AmpC no deterg
Cc1c(N2C(=O)/C(=C\C3CC=CCC3)SC2=S)c(=O)n(-c2ccccc2)n1C (configuration not stated),-1%,?,131%,-2%,28µM*,-19%
C=CCn1c(SCC#N)nnc1-c1ccc2ncccc2c1,8%,?,?,-3%,5%,-4%
CCOC(=O)CCNC(=O)N1CCCC(N(C)CCc2ccccc2)C1 (configuration not stated),?,13%,-11%,-2%,-2%,2%
Cc1oc2ccc(O)c(CN(C)Cc3ccccc3)c2c1C(=O)Nc1cccc(C(F)(F)F)c1,8%,.,.,.,-1%,.
Cc1ccc(NC(=O)/C=C/c2ccc(C)o2)c(C)c1,23%,.,.,.,7.9µM*,.
O=C(CN1C(=O)NC2(CCCC2)C1=O)Oc1ccc2ccc(=O)oc2c1,-14%,2%,-29%,-1%,56µM*,-20%
CSc1ccccc1NC(=O)COc1ccc(Cl)cc1C,?,-9%,6%,-64%,7%,-23%
Cc1cc(C)c(NC(=O)CSc2ccc(-c3cccnc3)nn2)c(C)c1,5%,13%,?,1%,0%,-5%
COC(=O)c1cc(-c2ccc(S(=O)(=O)N3CCCCC3)cc2)c(C(F)(F)F)s1,10%,12µM*,?,0%,10%,-24%
C=CCn1c(NCc2ccccc2O)nc2ccccc21,-12%,?,?,-7%,-7%,-36%
Cc1cccc(C(=O)N2CCN=C2SCc2ccc([N+](=O)[O-])cc2)c1,?,33%,29%,3%,-2%,-7%
COc1ccccc1/C=C/C(=O)NCC(=O)N/N=C(/C)c1ccc(Cl)cc1,-5%,18%,21%,-4%,-20%,-25%
CCn1c(=O)c(C(=O)NCCCO)c(O)c2ccccc21,-15%,-20%,15%,-4%,-5%,46%
Cn1c(=O)c2c(ncn2CC(=O)OCC(=O)Nc2ccccc2)n(C)c1=O,-2%,6%,20%,-1%,8%,-10%
CN(C)c1ccc(CNc2ccc3c(c2)ncn3C)cc1,?,.,53%,1%,35µM*,5%
COc1ccc(CNC(=O)CCc2c(C)nc3c(c2C)c(=O)n(C)c(=O)n3C)cc1,-9%,.,.,.,-8%,.
COc1ccccc1/C=C1\C(=O)NC(=S)N(c2ccccc2)C1=O,-2%,3%,17%,10%,8.9µM*,-26%
CCOc1ccc(NC(=O)CSc2oc(-c3ccco3)nc2S(=O)(=O)c2ccc(Cl)cc2)cc1,15%,.,.,.,?,.
C#CCNC(=O)C1=C[C@@H](c2ccccc2)C[C@@H](OCc2ccc(CO)cc2)O1,-1%,-9%,-16%,-1%,45µM*,2%
CC(C)(C)c1ccc(C(=O)c2cn[nH]c2-c2ccccc2O)cc1,2%,-29%,?,-3%,8%,-34%
O=C(Nc1cccc([N+](=O)[O-])c1)c1ccccc1,-7%,95%,128%,-2%,12%,-18%
CCOC(=O)C1=C(c2ccccc2)O/C(=C(\C(=O)OC)C(F)(F)F)S1,1%,.,9.3µM*,13%,-2%,-1%
COc1ccc(/C=N/n2c(C)nc3c([nH]c4ccccc43)c2=O)cc1CN1CCCC(C)(C)C1,1%,12µM*,5.2µM*,0%,-1%,-5%
O=C(NCC(c1ccco1)S(=O)(=O)c1cccs1)c1ccccc1 (configuration not stated),0%,.,.,.,0.32µM*,.
COCCN(CCOC)C(=O)C1CCN(c2ccc(S(=O)(=O)N3CCOCC3)cc2[N+](=O)[O-])CC1,-10%,?,?,2%,7%,105%
SMILES,AmpC inh detg,Pf growth 48h,Pf growth 96h,SARS PLpro yeast,Sm TGR inh,AmpC no deterg
CC(=O)c1cc2c(ccc3ccccc32)oc1=O,3%,10%,2.3µM*,0%,-24%,-6%
COc1ccc(NS(=O)(=O)c2ccc3c(c2)NC(=O)CCS3)cc1Cl,0%,-26%,5.9µM*,2%,3%,-25%
CCOC(=O)Nc1ccc2c(CN3CCN(S(=O)(=O)c4ccccc4)CC3)cc(=O)oc2c1,8%,9.3µM*,6.6µM*,?,9%,-25%
O=C(OCc1ccccc1)c1cccnc1,.,?,15µM*,.,.,.
COc1ccccc1NC(=O)Cn1c(=O)n(CCCCCC(=O)NCc2ccccc2)c(=O)c2sccc21,9%,.,.,.,1%,.
CCOC(=O)CCC(=O)NCc1ccc2[nH]c(C)cc2c1,?,?,?,-14%,50µM*,-21%
O=c1c2ccccc2nc(COc2ccccc2)n1/N=C/c1cn[nH]c1-c1ccccc1,-6%,?,10µM*,22%,7%,-47%
COc1ccc(-n2c3c(cc(C(=O)NC4CCSC4=O)c2=O)C(=O)CC(C)(C)C3)cc1 (configuration not stated),?,-9%,3%,2%,-4%,24%
CC(C)CN=CC1=C(O)c2ccccc2C1=O,-1%,220%,272%,-3%,0%,-6%
COCCn1c(-c2ccco2)nc2nc3ccccc3nc21,?,-4%,-10%,0%,7%,-15%
C=C(NC(=O)C(=C)NC(=O)c1csc(C2=NC3c4csc(n4)C4NC(=O)c5csc(n5)C([C@@](C)(O)C(C)O)NC(=O)C5CSC(=N5)/C(=C\C)NC(=O)C(C(C)O)NC(=O)c5csc(n5)[C@]3(CC2)NC(=O)C(C)NC(=O)C(=C)NC(=O)C(C)NC(=O)C(C(C)CC)NC2C=Cc3c(C(C)O)cc(nc3C2O)C(=O)OC4C)n1)C(N)=O (some centres not stated),?,0.83µM*,0.74µM*,2%,-23%,262%
CC(C)c1nnc(SCC(=O)N2CCc3ccccc32)n1N,?,?,-22%,0%,-3%,-27%
CCC(=O)Nc1nc(C)c(C(=O)NC2CCCCC2)s1,-2%,3.7µM*,?,-4%,-2%,-14%
